PubChem BioAssay (NCATS)
Several values for one entry are separate records, joined by “and”; a condition that tells them apart may be missing. Identical values can stand only once. Records with an inconclusive call do not appear. Activity calls are given as the source filed them. The call rests on the fitted dose curve; in most records, active means well fitted curve in the direction sought with a large enough effect; inconclusive means small, poorly fitted or top-dose-only effect, or another doubt; inactive means no such curve, though single readings can be large; an effect the other way counts as inactive or inconclusive.

Key:
[1] = Quantitative highthroughput screen to assess conditional lethalithy of NOMO1 cells grown in RPMI1640 with untreated serum (RPMI+s) (AID 1963876); further: nearly all actives have a fitted effect of over 35% in size;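 on viability: 100% = DMSO wells and 0% = empty wells without cells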
Outline: (§1)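 Each medium arm—HPLM with 10% dialyzed FBS, or RPMI1640 with 5 mM glucose and 10% untreated or dialyzed FBS—was screened against an 11-point, 3-fold compound titration for 48 h at 37 °C, with CellTiter-Glo luminescence as endpoint.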

[2] = Quantitative highthroughput screen to assess conditional lethalithy of NOMO1 cells grown in RPMI1640 with dialyzed fetal bovine serum (RPMI+ds) (AID 1963877); further: nearly all actives have a fitted effect of over 30% in size;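 on viability: series mostly up to about 46 µM; 100% = DMSO control wells and 0% = empty wells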
Outline: as §1

[3] = Quantitative highthroughput screen to assess conditional lethalithy of NOMO1 cells grown in Human Plasma-Like Medium with dialyzed fetal bovine serum (HPLM+ds) (AID 1963878); further: nearly all actives have a fitted effect of over 35% in size;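 on viability: 100% = DMSO wells and 0% = empty wells on each plate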
Outline: as §1

[4] = Quantitative highthroughput screen to assess conditional lethalithy of SEM cells grown in Human Plasma-Like Medium with dialyzed fetal bovine serum (HPLM+ds) (AID 1963882); further: nearly all actives have a fitted effect of over 35% in size; on viability: series mostly up to about 46 µM
Outline: as §1

[5] = Quantitative highthroughput screen to assess conditional lethalithy of SEM cells grown in RPMI1640 with unreated serum (RPMI+s) (AID 1963883); further: nearly all actives have a fitted effect of over 35% in size;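 on viability: 100% = DMSO wells and 0% = empty wells without cells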
Outline: as §1

[6] = Quantitative highthroughput screen to assess conditional lethalithy of SEM cells grown in RPMI1640 with dialyzed fetal bovine serum (RPMI+ds) (AID 1963884); further: nearly all actives have a fitted effect of over 35% in size;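 on viability: series mostly up to about 46 µM; 100% = DMSO control wells and 0% = empty wells without cells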
Outline: as §1

[7] = Cellular viability qHTS for adrenocortical cancer (ACC) cell line SW-13 (AID 1963989); conditions: SW-13 ACC cells viability, CellTiter-Glo, 48 h; activity (max response): hits give low values; further: nearly all actives have a fitted effect of over 65% in size;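 on activity (max response): cells grown in serum-free medium with ITS supplement; on the % scale 0 is the no-effect control and ±100 the full control effect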
Outline: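 IC50 and maximal-response values come from four-parameter logistic fits of titration data. SW-13 cells in serum-free medium received compounds (up to 46 uM final) for 48 h before CellTiter-Glo luminescence.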

[8] = Cellular viability qHTS for adrenocortical cancer (ACC) cell line NCI-H295R (AID 1963990); further: nearly all actives have a fitted effect of over 60% in size
Outline: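 Adrenocortical carcinoma cells, suspended at 300 000 cells/mL in serum-free DMEM plus ITS, rested overnight before pin transfer of compound. After two days' incubation, ATP-dependent luminescence was recorded and curve-fitted.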

[9] = Quantitative highthroughput screen to assess conditional lethalithy of P12 Ichikawa cells grown in Human Plasma-Like Medium with dialyzed fetal bovine serum (HPLM+ds) (AID 1963879); conditions: Potency: viability; further: nearly all actives have a fitted effect of over 35% in size; on viability: series mostly up to about 46 µM
Outline: as §1

[10] = Quantitative highthroughput screen to assess conditional lethalithy of P12 Ichikawa cells grown in RPMI1640 with dialyzed fetal bovine serum (RPMI+ds) (AID 1963880); conditions: Potency: P12-Ichikawa viability; further: nearly all actives have a fitted effect of over 35% in size;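 on viability: 100% = DMSO wells and 0% = empty wells on each plate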
Outline: as §1

[11] = Quantitative highthroughput screen to assess conditional lethalithy of P12 Ichikawa cells grown in RPMI1640 with untreated serum (RPMI+s) (AID 1963881); conditions: Potency: viability; further: nearly all actives have a fitted effect of over 35% in size;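 on viability: series mostly up to about 46 µM; 100% = DMSO wells and 0% = empty wells without cells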
Outline: as §1
Potency means the concentration at half of the fitted maximal effect.

CC1(C)CC(=O)c2c(C(F)(F)F)nn(-c3ccc(C(N)=O)c(NC4CCC(OC(=O)CN)CC4)c3)c2C1 (configuration not stated)
active: Potency [1] 0.372 µM | Potency [2] 0.296 µM | Potency [3] 0.332 µM | Potency [4] 0.264 µM | Potency [5] 0.264 µM | Potency [6] 0.296 µM | Potency [7] 0.282 µM | Potency [8] 0.501 µM

COC1=C2C[C@@H](C)C[C@H](OC)[C@@H](O)[C@@H](C)C=C(C)[C@H](OC(N)=O)[C@@H](OC)C=CC=C(C)C(=O)NC(=CC1=O)C2=O
active: Potency [1] 23.5 µM | Potency [2] 20.9 µM | Potency [3] 18.7 µM | Potency [4] 8.33 µM | Potency [5] 8.33 µM | Potency [6] 7.43 µM

NC(N)=Nc1nc(CSCCC(N)=NS(N)(=O)=O)cs1
inactive: Potency [1] | Potency [2] | Potency [9] | Potency [10] | Potency [11] | Potency [4] | Potency [5] | Potency [6]

CN1CCC[C@H]1CCO[C@](C)(c1ccccc1)c1ccc(Cl)cc1
inactive: Potency [1] | Potency [2] | Potency [3] | Potency [11] | Potency [6]

Cc1ccc(C2=Nc3ccc(Cl)cc3OC2)cc1
inactive: Potency [1] | Potency [2] | Potency [3] | activity (max response) [7] -18.7% | Potency [8]
active: Potency [11] 20.9 µM

CC(=O)OCC(=O)[C@@]1(O)[C@H](C)C[C@H]2[C@@H]3C=C(C)C4=Cc5c(cnn5-c5ccccc5)C[C@]4(C)[C@@H]3[C@@H](O)C[C@@]21C
active: Potency [6] 0.0148 µM | Potency [8] 25.1 µM
inactive: Potency [1] | Potency [2] | Potency [3] | activity (max response) [7] 3.11%

CO[C@H]1C(=O)[C@]2(C)[C@@H](OC)C[C@H]3OC[C@@]3(OC(C)=O)[C@H]2[C@H](OC(=O)c2ccccc2)[C@]2(O)C[C@H](OC(=O)[C@H](O)[C@@H](NC(=O)OC(C)(C)C)c3ccccc3)C(C)=C1C2(C)C
active: Potency [1] 0.0132 µM | Potency [2] 0.0132 µM | Potency [3] 0.0021 µM | Potency [11] 0.0148 µM | Potency [5] 0.0042 µM | Potency [8] 0.0079 µM

C[C@H]1[C@H](O)O[C@@H]2O[C@@]3(C)CC[C@@H]4[C@H](C)CC[C@@H]1[C@@]24OO3
active: Potency [1] 1.87 µM | Potency [2] 2.09 µM | Potency [3] 2.09 µM | Potency [11] 2.96 µM | Potency [5] 4.69 µM | Potency [6] 3.32 µM

COc1cc([C@@H](CC(=O)O)c2ccc(C)c(CN3C[C@@H](C)Oc4ccccc4S3(=O)=O)c2)cc2nnn(C)c12
inactive: Potency [1] | Potency [2]
active: Potency [9] 8.31 µM | Potency [10] 18.6 µM | Potency [11] 14.8 µM

CCNC(=O)[C@H]1O[C@@H](n2cnc3c(N)nc(NCCc4ccc(CCC(=O)O)cc4)nc32)[C@H](O)[C@H]1O
inactive: Potency [1] | Potency [2] | Potency [3] | Potency [10] | Potency [4]

C[C@]12CCC(=O)C=C1CC[C@@H]1[C@H]2[C@@H](O)C[C@@]2(C)[C@H]1CC[C@]2(O)C(=O)CO
inactive: Potency [1] | Potency [2] | Potency [3] | Potency [4]

N#CC(=C1Nc2ccccc2S1)c1ccnc(OCc2ccc(CN3CCOCC3)cc2)n1
inactive: Potency [4] | Potency [5] | Potency [6]
active: Potency [1] 8.33 µM | Potency [2] 8.33 µM | Potency [3] 6.62 µM

C1=CCOCc2cc(ccc2OCCN2CCCC2)Nc2nccc(n2)-c2cccc(c2)OCC1
active: Potency [1] 7.43 µM | Potency [2] 6.62 µM | Potency [9] 10.5 µM | Potency [10] 13.2 µM | Potency [11] 13.2 µM | Potency [4] 3.32 µM | Potency [5] 4.18 µM | Potency [6] 4.18 µM

NC(=O)c1nnn(Cc2cc(Cl)c(C(=O)c3ccc(Cl)cc3)c(Cl)c2)c1N
inactive: Potency [1] | Potency [2] | Potency [3] | Potency [4]

CCC[C@@H](NC(=O)[C@@H]1[C@H]2CCC[C@@H]2CN1C(=O)[C@@H](NC(=O)[C@@H](NC(=O)c1cnccn1)C1CCCCC1)C(C)(C)C)C(=O)C(=O)NC1CC1
inactive: Potency [1] | Potency [2] | Potency [9] | Potency [10] | Potency [11] | Potency [4] | Potency [5] | Potency [6]

CCCCN1CCC(CNC(=O)c2c3n(c4ccccc24)CCCO3)CC1
active: Potency [11] 16.6 µM
inactive: Potency [1] | Potency [2] | Potency [3] | Potency [5] | Potency [6]

CCCCC(=O)O[C@]1(C(=O)CO)[C@@H](C)C[C@H]2[C@@H]3CCC4=CC(=O)C=C[C@]4(C)[C@@]3(F)[C@@H](O)C[C@@]21C
inactive: Potency [1] | Potency [2] | Potency [3] | activity (max response) [7] -3.35% and -9.39% | Potency [8]

CCN1CCCC1CNC(=O)c1cc(S(N)(=O)=O)ccc1OC (configuration not stated)
inactive: Potency [1] | Potency [2] | Potency [9] | Potency [10] | Potency [11]
